PubChem BioAssay (Tox21)
Inconclusive results are not listed. Calls of active or inactive are those of the source. Calls come from the whole dose curve; as a rule, active = well fitted activation curve with a large enough effect in the signal ratio in the repeat runs (not every such curve was filed as active); inconclusive = weak or mixed curves, or effect the other way; inactive = flat fitted curve, though single readings scatter; the % refers to the signal ratio.
% is set by controls: 0 for no effect and ±100 for the full control effect.

Assay: qHTS assay to identify small molecule agonists of the endoplasmic reticulum stress response signaling pathway (AID 1159516)
Settings: ESRE-bla HeLa, ER stress beta-lactamase reporter, 5 h; series mostly up to 61 µM
From the text: National Center for Advancing Translational Sciences [NCATS]
NIH Chemical Genomics Center [NCGC]
U.S. Environmental Protection Agency [EPA]
National Institutes of Environmental Health Sciences [NIEHS]
National Toxicology Program [NTP]
U.S. Food and Drug Administration [FDA]
Endoplasmic Reticulum (ER) plays an important role in cellular signaling, protein folding/maturation, stress response, lipid biosynthesis, calcium storage and release etc. Under stress conditions, proteins in ER misfold or unfold, and leading to the expression of ER stress responsive genes. ER stress has been associated with a variety of pathophysiological conditions such as cancer, inflammation, neurodegenerative diseases, diabetes, ischemic heart disease etc. To identify the compounds that induce ER stress response, an ER stress reporter cell line, CellSensor ESRE-bla HeLa (Life Technologies, Carlsbad, CA) containing a beta-lactamase reporter gene under control of the Endoplasmic reticulum Stress Response Element (ESRE) was used to screen Tox21 10K compound library.
Tox21 Assay Protocol Summary:
ESRE-bla HeLa cells were dispensed at 1,500 cells/6 uL of assay medium per well into black wall/clear-bottom 1536-well plates using a Multidrop Combi (ThermoFisher Scientific, Waltham, MA) dispenser. After the assay plates were incubated at 37 C and 5% CO2 for an overnight, 23 nL of compounds dissolved in DMSO, positive controls or DMSO only was transferred to the assay plate by a Pintool station (Kalypsys, San Diego, CA). The assay plates were incubated at 37 C and 5% CO2 for 5 hr. One uL of LiveBLAzer B/G FRET substrate (Life Technologies) was added using a Flying Reagent Dispenser (Aurora Discovery, San Diego, CA) and the plates were incubated at room temperature for 2 hr. Fluorescence intensity (405 nm excitation, 460 nm and 530 nm emissions) was measured using an Envision plate reader (PerkinElmer, Shelton, CT).
With `c1ccc(Cc2ccccc2)cc1` the outcome was “inactive”.
With `[K+]` the outcome was “inactive”.
In the case of `NO`, the outcome is reported as “inactive”.
In the case of `C[C@@H]1CCC[C@H](C)N1`, the outcome is reported as “inactive”.
With `C=CC(=O)OCCCl` the outcome was “inactive”.
With `CCN[C@H]1C[C@H](C)S(=O)(=O)c2sc(S(N)(=O)=O)cc21` the outcome was “inactive”.
For `CCC(C(=O)NC(=O)NC(C)=O)c1ccccc1` (stereo not given), the outcome was “inactive”.
For `CCCc1ncc(C[n+]2ccccc2C)c(N)n1`, the outcome was “inactive”.
For `CCOC(=O)COC(=O)c1ccccc1C(=O)OCC`, the outcome was “inactive”.
With `Cc1c(N)c(=O)n(-c2ccccc2)n1C` the outcome was “inactive”.
In the case of `CCCn1cc[n+](C)c1C`, the outcome is reported as “inactive”.
In the case of `C[N+]1(C)CCCC(OC(=O)C(O)(c2ccccc2)c2ccccc2)C1` (stereo not given), the outcome is reported as “inactive”.
In the case of `CC[N+](CC)(CC)CCOc1cccc(OCC[N+](CC)(CC)CC)c1OCC[N+](CC)(CC)CC`, the outcome is reported as “inactive”.
For `CCCCCCC#CC(=O)OC`, the outcome was “inactive”.
For `COc1ccccc1OCC1CNC(=O)O1` (stereo not given), the outcome was “inactive”.
With `CCNS(=O)(=O)c1ccc(C)cc1` the outcome was “inactive”.
With `CCO[Si](OCC)(OCC)c1ccccc1` the outcome was “inactive”.
In the case of `CC1=NN(c2cc(S(=O)(=O)O)ccc2Cl)C(=O)C1N=Nc1ccccc1` (stereo not given), the outcome is reported as “inactive”.
For `CC[N+](C)(CC)CCOC(=O)C1c2ccccc2Oc2ccccc21`, the outcome was “inactive”.
For `CCCC[N+](C)(CCCC)CCCC`, the outcome was “inactive”.
In the case of `Nc1ccn([C@@H]2O[C@H](CO)[C@@H](O)[C@@H]2O)c(=O)n1`, the outcome is reported as “inactive”.
With `CC1(C)[C@@H]2CC[C@@]1(C)[C@H](O)C2` the outcome was “inactive”.
With `CC/C=C\CCOC(C)OCC` (stereo not given) the outcome was “inactive”.
For `CCN[C@@H]1C[C@H](N)[C@@H](OC2OC(CN)=CCC2N)[C@H](O)[C@H]1O[C@H]1OC[C@](C)(O)[C@H](NC)[C@H]1O` (stereo not given in full), the activation was 0.974% [at 0.628 µM] (inactive).
In the case of `COCCOCC(OC)OC`, the outcome is reported as “inactive”.
With `CCCC(C)C(=O)OCC` (stereo not given) the outcome was “inactive”.
In the case of `O=S(=O)(O)c1cccc2ccccc12`, the outcome is reported as “inactive”.
For `CCCCCCCCN1CCCC1=O`, the outcome was “inactive”.
With `CC(C)(C)c1ccc(-c2ccc(C(C)(C)C)cc2)cc1` the outcome was “inactive”.
For `CC(=O)Oc1cccc(C)c1`, the outcome was “inactive”.
For `CC(C)=CCC/C(C)=C/C#N`, the outcome was “inactive”.
For `CCCCCCCCCC[N+](C)(C)[O-]`, the outcome was “inactive”.
For `CC(C)C1CCC(O)CC1` (stereo not given), the outcome was “inactive”.
For `C=COC(=O)C(C)(CC)CCC(C)C` (stereo not given), the outcome was “inactive”.
In the case of `Cc1ccc(C(=O)c2ccc(CC(=O)O)n2C)cc1`, the outcome is reported as “inactive”.
With `CC(N)C12CC3CC(CC(C3)C1)C2` (stereo not given) the outcome was “inactive”.
With `CN(C)[C@@H]1C(=O)C(C(=O)NCN2CCCC2)=C(O)[C@@]2(O)C(=O)C3=C(O)c4c(O)cccc4[C@@](C)(O)C3C[C@@H]12` (stereo not given in full) the outcome was “inactive”.
With `CC(=O)N1C[C@H](O)C[C@H]1C(=O)O` the outcome was “inactive”.
With `Nc1ccn([C@@H]2O[C@H](CO)[C@@H](O)C2O)c(=O)n1` (stereo not given in full) the outcome was “inactive”.
For `CCCCCC(C)N` (stereo not given), the outcome was “inactive”.
